Experimental data from PubChem BioAssay (Tox21).
Several values for one entry are separate records, joined by “and”; a condition that tells them apart may be missing. Identical values can stand only once. Inconclusive results are not listed. Some compounds were tested as several samples or in several runs, with calls that do not always agree. Activity calls are given as the source filed them. Unless noted, the call rests on the fitted dose curve; in most records, active means well fitted curve in the direction sought with a large enough effect in the repeat runs; inconclusive means weak or mixed curves; inactive means no such curve, though single readings can be large; an effect the other way counts as inactive or inconclusive.

Columns and labels:
[1] = qHTS assay to identify small molecule antagonists of the estrogen related receptor (ERR) signaling pathway from Tox21 library - cell viability counter screen (AID 1224834); further: nearly all actives have a fitted effect of over 30% in size; further: potency means the concentration at half of the fitted maximal effect
How it was run: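 In this quantitative HTS format, ERR cells receive compounds in DMSO and are incubated for 17.5 h at 37 C. Live-cell protease activity is then detected with CellTiter-Fluor.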

[2] = molecular target: Luciferin 4-monooxygenase (Photinus pyralis) (UniProt P08659); assay: qHTS assay to identify small molecule inhibitors of firefly luciferase (AID 1224835); further: nearly all actives have a fitted effect of over 25% in size; further: potency means the concentration at half of the fitted maximal effect
Luciferin 4-monooxygenase (Photinus pyralis), sequence (P08659 whole entry, looked up): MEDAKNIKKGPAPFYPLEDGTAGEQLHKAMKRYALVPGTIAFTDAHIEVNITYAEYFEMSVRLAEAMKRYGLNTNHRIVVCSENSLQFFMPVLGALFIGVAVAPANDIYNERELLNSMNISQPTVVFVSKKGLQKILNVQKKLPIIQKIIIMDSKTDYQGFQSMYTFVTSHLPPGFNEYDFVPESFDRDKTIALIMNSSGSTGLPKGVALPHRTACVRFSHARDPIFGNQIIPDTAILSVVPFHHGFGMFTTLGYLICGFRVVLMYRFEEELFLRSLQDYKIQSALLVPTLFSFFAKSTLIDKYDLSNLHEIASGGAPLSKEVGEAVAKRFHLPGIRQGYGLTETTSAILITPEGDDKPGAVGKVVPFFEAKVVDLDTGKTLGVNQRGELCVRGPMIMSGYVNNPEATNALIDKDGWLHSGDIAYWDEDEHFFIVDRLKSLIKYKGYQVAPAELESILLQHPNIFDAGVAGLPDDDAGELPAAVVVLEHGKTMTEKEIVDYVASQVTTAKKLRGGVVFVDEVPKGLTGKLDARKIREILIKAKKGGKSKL
How it was run: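 Inhibition of purified Photinus luciferase is measured by luminescence. Substrate levels (D-luciferin, ATP) sit at their KM values. Each compound is tested in a concentration series.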

[3] = qHTS assay to identify small molecule antagonists of the constitutive androstane receptor (CAR) signaling pathway - cell viability counter screen (AID 1224837); further: nearly all actives have a fitted effect of over 45% in size
How it was run: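 In quantitative HTS format, compounds at 15 concentrations were applied to HepG2 cells double-transfected with hCAR and CYP2B6-2.2kb under 50 nM CITCO stimulation; live-cell protease activity was read after 23 hr via CellTiter-Fluor.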

[4] = molecular target: Nuclear receptor subfamily 1 group I member 3 (Homo sapiens) (UniProt Q14994); assay: qHTS assay to identify small molecule agonists of the constitutive androstane receptor (CAR) signaling pathway (AID 1224839); further: nearly all actives have a fitted effect of over 15% in size; further: potency means the concentration at half of the fitted maximal effect;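 on activation: HepG2 cells stably carrying human CAR and a CYP2B6 luciferase reporter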
Nuclear receptor subfamily 1 group I member 3 (Homo sapiens), sequence (Q14994 whole entry, looked up): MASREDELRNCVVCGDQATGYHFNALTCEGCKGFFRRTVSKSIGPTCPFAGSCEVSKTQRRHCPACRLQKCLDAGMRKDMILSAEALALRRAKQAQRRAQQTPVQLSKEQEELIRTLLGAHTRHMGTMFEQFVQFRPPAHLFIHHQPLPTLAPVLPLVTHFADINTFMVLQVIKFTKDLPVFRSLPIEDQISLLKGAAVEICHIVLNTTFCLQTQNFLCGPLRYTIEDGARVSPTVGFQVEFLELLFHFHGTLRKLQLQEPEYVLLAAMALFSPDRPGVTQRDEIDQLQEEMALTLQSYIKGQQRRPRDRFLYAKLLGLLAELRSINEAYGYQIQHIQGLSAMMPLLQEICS
How it was run: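 HepG2 cells stably expressing hCAR and a CYP2B6-2.2kb luciferase reporter were treated with compounds at 15 concentrations plus 0.75 uM PK11195 (final) for 24 h at 37 C; luminescence was read after ONE-Glo addition.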

[5] = molecular target: Thyrotropin receptor (Homo sapiens) (UniProt P16473); assay: qHTS assay to identify small molecule agonists of the thyroid stimulating hormone receptor (TSHR) signaling pathway (AID 1224843; calls by dose curve; further: nearly all actives have a fitted effect of over 45% in size)
Thyrotropin receptor (Homo sapiens), sequence (P16473 whole entry, looked up): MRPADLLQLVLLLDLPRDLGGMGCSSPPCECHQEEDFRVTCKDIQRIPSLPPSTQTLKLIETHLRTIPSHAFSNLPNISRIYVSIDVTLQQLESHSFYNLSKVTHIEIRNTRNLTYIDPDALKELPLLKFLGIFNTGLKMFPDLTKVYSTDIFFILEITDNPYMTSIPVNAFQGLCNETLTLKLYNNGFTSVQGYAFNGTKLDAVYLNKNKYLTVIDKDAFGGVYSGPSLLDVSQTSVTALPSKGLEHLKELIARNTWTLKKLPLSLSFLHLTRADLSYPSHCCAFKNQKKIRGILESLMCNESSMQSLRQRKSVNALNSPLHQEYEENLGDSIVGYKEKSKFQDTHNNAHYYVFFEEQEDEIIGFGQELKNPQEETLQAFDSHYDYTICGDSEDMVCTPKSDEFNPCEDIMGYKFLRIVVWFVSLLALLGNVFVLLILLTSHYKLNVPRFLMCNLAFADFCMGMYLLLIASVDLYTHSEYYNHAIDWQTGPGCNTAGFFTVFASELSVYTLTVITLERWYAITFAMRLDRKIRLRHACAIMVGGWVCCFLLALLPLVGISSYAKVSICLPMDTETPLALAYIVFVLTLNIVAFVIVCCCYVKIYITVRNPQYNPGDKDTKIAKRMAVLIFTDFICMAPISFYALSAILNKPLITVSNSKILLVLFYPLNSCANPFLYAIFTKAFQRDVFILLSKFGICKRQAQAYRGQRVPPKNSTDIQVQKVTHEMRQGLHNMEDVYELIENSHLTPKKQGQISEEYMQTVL
How it was run: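 Agonist activity read as cAMP rise via d2/cryptate HTRF competition, 1 h room-temperature detection, in HEK293 cells expressing TSHR. Fifteen-point titrations, each run in triplicate, with a 30 min room-temperature incubation beforehand.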

[6] = qHTS assay to identify small molecule agonists of the hypoxia (HIF-1) signaling pathway - cell viability counter screen (AID 1224844; calls by dose curve; further: nearly all actives have a fitted effect of over 50% in size; further: potency means the concentration at half of the fitted maximal effect)
How it was run: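 Same wells as the HIF-1 reporter screen; ME-180 cells carrying HRE-bla, 17 hr treatment at 37C; CellTiter-Glo luminescence read after 30 min at room temperature.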

[7] = qHTS assay to identify small molecule agonists of H2AX (AID 1224845; active means well fitted activation curve with a large enough effect in the signal ratio in the repeat runs, not every such curve was filed as active; the % refers to the signal ratio)
How it was run: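 Phospho-H2AX Ser139 measured by HTRF (ex 320 nm; em 665 and 620 nm) after 24 hr antibody incubation. Compounds, 15 concentrations, 0.76% DMSO, were applied to CHO-K1 cells for 3hr at 37C before lysis.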

[8] = qHTS assay to identify small molecule agonists of the hypoxia (HIF-1) signaling pathway (AID 1224846; active means well fitted activation curve with a large enough effect in the signal ratio in the repeat runs, not every such curve was filed as active; the % refers to the signal ratio)
How it was run: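 In ME-180 cells bearing an HRE-bla construct, 17 h treatment with DMSO-dissolved compounds at 37C was followed by CCF4-AM loading to quantify reporter induction.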

[9] = qHTS assay to identify small molecule agonists of H2AX - cell viability counter screen (AID 1224847; calls by dose curve; further: nearly all actives have a fitted effect of over 30% in size; further: potency means the concentration at half of the fitted maximal effect)
How it was run: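 Wild-type CHO-K1 cells (10% FBS medium) were plated overnight at 37C, exposed to compounds at 15 concentrations for 3 hr at 37C (0.76% DMSO final), and viability was read as CellTiter-Glo luminescence after 30 min at room temperature.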

[10] = qHTS RealTime-Glo MT Cell Viability Assay in HepG2 cells - 24 hour (AID 1224867); further: nearly all actives have a fitted effect of over 50% in size; further: potency means the concentration at half of the fitted maximal effect
How it was run: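 qHTS, HepG2, 600 cells/well, RealTime-Glo (NanoLuc + prosubstrate) added with cells; 5 h preincubation; DMSO compound addition; 37 C; luminescence at 0/8/16/24/32/40 h.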

[11] = A CellTox Green Cytotoxicity Assay to monitor cytotoxicity in HEK293 cells - 0 hour (AID 1224869); further: nearly all actives have a fitted effect of over 50% in size
How it was run: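 Homogeneous no-lysis format: HEK293 cell suspension mixed with CellTox Green reagent, seeded, incubated 5 h at 37 C/5% CO2, then dosed by pintool with compound in DMSO.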

[12] = qHTS assay to identify small molecule antagonists of the estrogen related receptor signaling pathway with the pleiotropic PPARgamma coactivator (PGC) from Tox21 10K library (AID 1224841; call rule not given here; further: actives are mostly falling curves and most rising ones were filed inactive; nearly all actives have a fitted effect of over 50% in size; further: potency means the concentration at half of the fitted maximal effect)
How it was run: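 In the PGC/ERR line, DMSO solutions of test chemicals are pin-delivered to 2,000 cells/well six hours after dispensing. Following eighteen hours' incubation, One-Glo reagent is added and luminescence recorded.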

[13] = qHTS assay to identify small molecule agonists of the estrogen related receptor signaling pathway with the pleiotropic PPARgamma coactivator (PGC) from Tox21 10K library (AID 1224842); further: nearly all actives have a fitted effect of over 15% in size
How it was run: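 Luminescence from One-Glo (30 min, room temperature) measured after PGC/ERR cells had 18 h at 37 C with pinned compound (23 nL in DMSO). Cells had been seeded at 2,000 per well and pre-incubated 6 h.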

[14] = qHTS assay to identify small molecule antagonists of the estrogen related receptor (ERR) signaling pathway from Tox21 library (AID 1224848); further: nearly all actives have a fitted effect of over 50% in size; further: potency means the concentration at half of the fitted maximal effect
How it was run: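 Luciferase luminescence (ONE-Glo, 30 min room temperature) was the read-out. Cells of the NTP-supplied ERR line, 2,000 per well, were given 6 h at 37 C before compound addition in DMSO and 18 h exposure at 37 C.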

[15] = qHTS assay to identify small molecule agonists of the estrogen related receptor (ERR) signaling pathway from Tox21 library (AID 1224849; calls by dose curve; further: nearly all actives have a fitted effect of over 15% in size); settings: ERR reporter cell line, ONE-Glo luciferase, 18 h
How it was run: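 Reporter cells (ERR, NTP source) treated with Tox21 10K compounds 18 h, 37 C. Readout: ONE-Glo luminescence, 30 min RT.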

[16] = molecular target: Nuclear receptor subfamily 1 group I member 3 (Homo sapiens) (UniProt Q14994); assay: qHTS assay to identify small molecule antagonists of the constitutive androstane receptor (CAR) signaling pathway (AID 1224838); further: nearly all actives have a fitted effect of over 40% in size; further: potency means the concentration at half of the fitted maximal effect
How it was run: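 CITCO-stimulated (50 nM final) HepG2 cells stably transfected with hCAR and CYP2B6-2.2kb luciferase were exposed to compounds at 15 concentrations for 24 h at 37 C/5% CO2. A luciferase reagent was added and luminescence recorded after 30 min.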

[17] = qHTS assay to identify small molecule antagonists of the estrogen related receptor signaling pathway with the pleiotropic PPARgamma coactivator (PGC) from Tox21 10K library - cell viability counter screen (AID 1224840; active means well fitted cell-killing curve with a large enough effect in the repeat runs, not every such curve was filed as active; further: nearly all actives have a fitted effect of over 40% in size; further: potency means the concentration at half of the fitted maximal effect)
How it was run: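 Viability counter screen, PGC/ERR cells: 17.5 h compound exposure at 37 C, CellTiter-Fluor fluorescence endpoint.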

[18] = qHTS RealTime-Glo MT Cell Viability Assay in HEK293 cells - 32 hour (AID 1224868); further: nearly all actives have a fitted effect of over 50% in size; further: potency means the concentration at half of the fitted maximal effect
How it was run: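 Assay medium contained NanoLuc luciferase plus cell-permeant prosubstrate, added with HEK293 cells at 600 cells/well. After 5 h at 37 C/5% CO2 compounds were added; plates stayed at 37 C for 40 h with serial luminescence reads.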

[19] = qHTS assay to identify small molecule agonists of the constitutive androstane receptor (CAR) signaling pathway - cell viability counter screen (AID 1224836); further: nearly all actives have a fitted effect of over 45% in size
How it was run: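 HepG2 cells stably carrying hCAR and a CYP2B6-2.2kb reporter were plated 4 h, then given compounds at 15 concentrations plus PK11195 (final 0.75 uM). After 23 h at 37 C, viability was read by CellTiter-Fluor fluorescence.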
On the % scale 0 is the no-effect control and ±100 the full control effect.

CCOc1cc(C=O)ccc1O
inactive: Potency [1] | Potency [2] | Potency [3] | Potency [4] | Potency [5] | Potency [6] | Potency [7] | outcome [8] | Potency [9] | Potency [10] | Potency [11]

O=Cc1ccco1
inactive: Potency [1] | Potency [2] | Potency [3] | Potency [12] | Potency [13] | Potency [5] | Potency [6] | outcome [8] | Potency [9] | Potency [14] | activity change, positive = activation ([15]; at 92.4 µM (top of the series)) 0.408% and 7.35% | Potency [10] | Potency [11]

Oc1cc(Cl)ccc1Oc1ccc(Cl)cc1Cl
active: Potency [1] 24.9 µM and 29.8 µM | Potency [17] 24.9 µM | Potency [12] 33.2 µM | Potency [9] 51.7 µM and 43.8 µM | Potency [14] 11.1 µM and 18.8 µM | Potency [10] 42.2 µM [cytotoxic] and 23.9 µM | Potency [18] 20 µM
50.1 µM (active) and inactive: Potency [6]
inactive: Potency [2] | Potency [4] | Potency [13] | activity change, positive = activation ([15]; at 42.5 µM (top of the series)) -45.8% | activity change, positive = activation ([15]; at 92.4 µM (top of the series)) -47.1%
55.8 µM (active) and inactive: Potency [16]

C=CCN(CC=C)C(=O)C(Cl)Cl
inactive: Potency [1] | Potency [19] | Potency [3] | Potency [16] | Potency [4] | Potency [17] | Potency [5] | Potency [6] | Potency [7] | outcome [8] | Potency [9] | Potency [10] | Potency [11]

C=CCc1ccc(OC)cc1
inactive: Potency [1] | Potency [2] | Potency [3] | Potency [16] | Potency [4] | Potency [5] | Potency [6] | Potency [7] | outcome [8] | Potency [9] | Potency [10] | Potency [18] | Potency [11]

CC(C)Oc1cc(-n2nc(C(C)(C)C)oc2=O)c(Cl)cc1Cl
inactive: Potency [1] | Potency [19] | Potency [3] | Potency [16] | Potency [17] | Potency [5] | Potency [6] | Potency [7] | outcome [8] | Potency [9] | Potency [10] | Potency [11]
active: Potency [4] 60.3 µM and 61.1 µM | Potency [18] 34.7 µM

CCCCOCCOP(=O)(OCCOCCCC)OCCOCCCC
inactive: Potency [1] | Potency [2] | Potency [3] | Potency [4] | Potency [17] | Potency [6] | Potency [7] | outcome [8] | Potency [9] | Potency [10] | Potency [11]

O=C(NC(=O)c1c(F)cccc1F)Nc1ccc(Cl)cc1
inactive: Potency [1] | Potency [2] | Potency [3] | Potency [16] | Potency [17] | Potency [5] | Potency [6] | outcome [8] | Potency [9] | Potency [10]
inactive and 1.22 µM (active): Potency [4]

COc1ccc(C=O)cc1
inactive: Potency [1] | Potency [2] | Potency [3] | Potency [4] | Potency [17] | Potency [5] | Potency [6] | outcome [8] | Potency [9] | Potency [10] | Potency [18] | Potency [11]

O=[N+]([O-])c1c(Cl)c(Cl)c(Cl)c(Cl)c1Cl
inactive: Potency [1] | Potency [19] | Potency [3] | Potency [16] | Potency [6] | Potency [7] | outcome [8] | Potency [9] | Potency [10] | Potency [18] | Potency [11]

O=P(O)(O)CCCl
inactive: Potency [1] | Potency [19] | Potency [3] | Potency [16] | Potency [4] | Potency [5] | Potency [6] | outcome [8] | Potency [9] | Potency [10]

CCCCC(CC)COC(=O)Cl (centres undefined)
inactive: Potency [1] | Potency [2] | Potency [3] | Potency [4] | Potency [12] | Potency [13] | Potency [5] | Potency [6] | Potency [7] | outcome [8] | Potency [9] | Potency [14] | activity change, positive = activation ([15]; at 92.4 µM (top of the series)) 0.183% and -0.549% | Potency [10]

CCCCCCCCOC(=O)c1ccccc1C(=O)OCCCCCCCC
inactive and 17.2 µM (active): Potency [4]
inactive: Potency [1] | Potency [2] | Potency [3] | Potency [5] | Potency [6] | Potency [7] | outcome [8] | Potency [9] | Potency [10] | Potency [18] | Potency [11]

CN(C)c1ccc(C(=O)c2ccc(N(C)C)cc2)cc1
active: Potency [2] 35.2 µM and 10 µM | Potency [4] 1.93 µM
inactive and 9.69 µM (active): Potency [1]
inactive: Potency [3] | Potency [16] | Potency [6] | outcome [8] | Potency [10] | Potency [11]

CCC(C)c1cc([N+](=O)[O-])cc([N+](=O)[O-])c1O (centres undefined)
inactive and 10.9 µM (active): Potency [12]
inactive and 19.3 µM (active): Potency [1]
inactive: Potency [2] | Potency [4] | Potency [13] | Potency [5] | Potency [6] | outcome [8] | activity change, positive = activation ([15]; at 92.4 µM (top of the series)) -0.756% and -61% | Potency [10] | Potency [18]
inactive and 17.2 µM (active): Potency [17]
inactive and 28.4 µM (active): Potency [9]
inactive and 13.7 µM (active): Potency [14]

CCC(CC)Nc1c([N+](=O)[O-])cc(C)c(C)c1[N+](=O)[O-]
active: Potency [4] 49.2 µM and 24.3 µM
inactive: Potency [1] | Potency [2] | Potency [3] | Potency [12] | Potency [13] | Potency [5] | Potency [6] | Potency [7] | outcome [8] | Potency [9] | Potency [14] | activity change, positive = activation ([15]; at 92.4 µM (top of the series)) -5.44% and 8% | Potency [10]

Nc1ccc(Cl)c(Cl)c1
active: Potency [14] 21.7 µM
inactive: Potency [1] | Potency [2] | Potency [3] | Potency [16] | Potency [4] | Potency [17] | Potency [12] | Potency [13] | Potency [5] | Potency [6] | Potency [7] | outcome [8] | Potency [9] | activity change, positive = activation ([15]; at 92.4 µM (top of the series)) -24.9% and -36.3% | Potency [10] | Potency [18] | Potency [11]
